# About 410 targets per protein were measured; listed, in parts, are those with the strongest signals and a random draw of the rest.
# B1: PkBDPgamma (Plasmodium knowlesi) (protein)
# chain: SAINQIFLQNNVMDKCNDKRKRGERDWDCPTEKDVCIPDRRYQLCMMEITNLVDTDTHFHSDIIFRKSYSRRRLIYDVGGRGDLLLKKYNNVYSEDLCKDIKWSLQDFGDIIMGTDMEGIGYSLVVQNNLRSIFGTGTSAELDRKKWWNDHKKDIWKAMILSVKEKNRYSAWNCKEDVQIKVEPQIYRWIREWGRDYMSEFREQRRKLNEKCEDKLYYSTMLICTLPPCNNACKSYDEWITGKKKQWDVLSTKFSSVKKAQKIETENIARAYDILKQELNGFNEVTFENEINKRDKLYNYFCVCIVQEARKNTQENVKNVGSGVESKAPSSNPINEAVKSSSGEGKVQEDSAHRSVNEGEGKSSTNEADPGSQPGAAASGGGSGGGTGGGVDLAPQMLRELQETNAALQDVRELLRQQVKEITFLKNTVMECDACGGPLDRNLPPLAPLGPTGGWSHPQFEK
# Tests used:
# Test in all cases: glycan array binding signal (z-score within array); higher = stronger binding
# Conditions in all cases: glycan notation: IUPAC condensed, linker removed
# [1] = biological target: Fuc(a1-2)Gal(b1-3)GlcNAc(b1-3)GalNAc
# In short: (§1)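 Glycan array binding is given as a within-array Z-score, which can be read as non-binding when negative. The arrays, 3228 of them, came from the Consortium for Functional Glycomics database and were retained only where the protein sequence was available. Z-scores were averaged across arrays of the same protein sequence at different concentrations or buffers and across linkers.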
# Fuc(a1-2)Gal(b1-4)Glc = biological target: Fuc(a1-2)Gal(b1-4)Glc
# In short: as §1
# [2] = biological target: Fuc(a1-2)Gal(b1-4)GlcNAc(b1-2)[Fuc(a1-2)Gal(b1-4)GlcNAc(b1-4)]Man(a1-3)[Fuc(a1-2)Gal(b1-4)GlcNAc(b1-2)Man(a1-6)]Man(b1-4)GlcNAc(b1-4)GlcNAc
# In short: as §1
# [3] = biological target: Fuc(a1-2)Gal(b1-4)GlcNAc(b1-3)GalNAc
# In short: as §1
# [4] = biological target: Fuc(a1-2)Gal(b1-4)GlcNAc(b1-3)[Fuc(a1-3)[Gal(b1-4)]GlcNAc(b1-6)]Gal(b1-4)Glc
# In short: as §1
# [5] = biological target: Fuc(a1-2)Gal(b1-4)[Fuc(a1-3)]GlcNAc(b1-2)[Fuc(a1-2)Gal(b1-4)[Fuc(a1-3)]GlcNAc(b1-4)]Man(a1-3)[Fuc(a1-2)Gal(b1-4)[Fuc(a1-3)]GlcNAc(b1-2)Man(a1-6)]Man(b1-4)GlcNAc(b1-4)GlcNAc
# In short: as §1
# [6] = biological target: Fuc(a1-2)[Gal(a1-3)]Gal(b1-4)GlcNAc(b1-2)Man(a1-3)[Fuc(a1-2)[Gal(a1-3)]Gal(b1-4)GlcNAc(b1-2)Man(a1-6)]Man(b1-4)GlcNAc(b1-4)GlcNAc
# In short: as §1
# [7] = biological target: Fuc(a1-2)[GalNAc(a1-3)]Gal(b1-3)GlcNAc
# In short: as §1
# [8] = biological target: Fuc(a1-2)[GalNAc(a1-3)]Gal(b1-3)GlcNAc(b1-6)GalNAc
# In short: as §1
# [9] = biological target: Fuc(a1-2)[GalNAc(a1-3)]Gal(b1-4)GlcNAc(b1-2)Man(a1-3)[Fuc(a1-2)[GalNAc(a1-3)]Gal(b1-4)GlcNAc(b1-2)Man(a1-6)]Man(b1-4)GlcNAc(b1-4)GlcNAc
# In short: as §1
# [10] = biological target: Fuc(a1-2)[GalNAc(a1-3)]Gal(b1-4)GlcNAc(b1-6)GalNAc
# In short: as §1
# [11] = biological target: Fuc(a1-3)[Gal(b1-4)]GlcNAc(b1-3)GalNAc
# In short: as §1
# Fuc(a1-4)GlcNAc = biological target: Fuc(a1-4)GlcNAc
# In short: as §1
# Gal(a1-3)Gal(b1-4)GlcNAc = biological target: Gal(a1-3)Gal(b1-4)GlcNAc
# In short: as §1
# Gal(b1-2)Gal = biological target: Gal(b1-2)Gal
# In short: as §1
# Gal(b1-3)Gal = biological target: Gal(b1-3)Gal
# In short: as §1
# [12] = biological target: Gal(b1-3)GalNAc(b1-4)Gal(b1-4)Glc
# In short: as §1
# [13] = biological target: Gal(b1-3)GlcNAc(a1-6)Gal(b1-4)GlcNAc
# In short: as §1
# [14] = biological target: Gal(b1-3)GlcNAc(b1-3)Gal(b1-3)GlcNAc
# In short: as §1
# [15] = biological target: Gal(b1-3)GlcNAc(b1-3)Gal(b1-4)[Fuc(a1-3)]GlcNAc(b1-6)[Gal(b1-3)GlcNAc(b1-3)]Gal(b1-4)Glc
# In short: as §1
# [16] = biological target: Gal(b1-3)[Fuc(a1-4)]GlcNAc(b1-6)GalNAc
# In short: as §1
# [17] = biological target: Gal(b1-4)GlcNAc(b1-3)Gal(b1-4)GlcNAc(b1-2)[Gal(b1-4)GlcNAc(b1-3)Gal(b1-4)GlcNAc(b1-6)]Man(a1-6)[Gal(b1-4)GlcNAc(b1-3)Gal(b1-4)GlcNAc(b1-2)Man(a1-3)]Man(b1-4)GlcNAc(b1-4)GlcNAc
# In short: as §1
# [18] = biological target: Gal(b1-4)GlcNAc(b1-3)Gal(b1-4)GlcNAc(b1-3)Gal(b1-4)GlcNAc(b1-2)Man(a1-3)[Gal(b1-4)GlcNAc(b1-3)Gal(b1-4)GlcNAc(b1-3)Gal(b1-4)GlcNAc(b1-2)Man(a1-6)]Man(b1-4)GlcNAc(b1-4)GlcNAc
# In short: as §1
# [19] = biological target: Gal(b1-4)GlcNAc(b1-3)Gal(b1-4)GlcNAc(b1-3)Gal(b1-4)GlcNAc(b1-3)Gal(b1-4)GlcNAc(b1-3)Gal(b1-4)GlcNAc(b1-2)Man(a1-3)[Gal(b1-4)GlcNAc(b1-3)Gal(b1-4)GlcNAc(b1-3)Gal(b1-4)GlcNAc(b1-3)Gal(b1-4)GlcNAc(b1-3)Gal(b1-4)GlcNAc(b1-2)Man(a1-6)]Man(b1-4)GlcNAc(b1-4)GlcNAc
# In short: as §1
# [20] = biological target: Gal(b1-4)GlcNAc(b1-3)Gal(b1-4)GlcNAc(b1-3)Gal(b1-4)GlcNAc(b1-3)Gal(b1-4)GlcNAc(b1-3)Gal(b1-4)GlcNAc(b1-2)[Gal(b1-4)GlcNAc(b1-3)Gal(b1-4)GlcNAc(b1-3)Gal(b1-4)GlcNAc(b1-3)Gal(b1-4)GlcNAc(b1-3)Gal(b1-4)GlcNAc(b1-6)]Man(a1-6)[Gal(b1-4)GlcNAc(b1-3)Gal(b1-4)GlcNAc(b1-3)Gal(b1-4)GlcNAc(b1-3)Gal(b1-4)GlcNAc(b1-3)Gal(b1-4)GlcNAc(b1-2)Man(a1-3)]Man(b1-4)GlcNAc(b1-4)[Fuc(a1-6)]GlcNAc
# In short: as §1
# [21] = biological target: Gal3S(b1-4)[Fuc(a1-3)]GlcNAc
# In short: as §1
# Gal3S6S(b1-4)GlcNAc6S = biological target: Gal3S6S(b1-4)GlcNAc6S
# In short: as §1
# GalNAc(a1-3)Gal = biological target: GalNAc(a1-3)Gal
# In short: as §1
binder,measurement,setting,value
B1,glycan array binding signal (z-score),[1],0.928
same,glycan array binding signal (z-score),Fuc(a1-2)Gal(b1-4)Glc,-0.028
same,glycan array binding signal (z-score),[2],-0.391
same,glycan array binding signal (z-score),[3],1.14
same,glycan array binding signal (z-score),[4],-0.305
same,glycan array binding signal (z-score),[5],0.541
same,glycan array binding signal (z-score),[6],0.37
same,glycan array binding signal (z-score),[7],0.388
same,glycan array binding signal (z-score),[8],-0.403
same,glycan array binding signal (z-score),[9],0.106
same,glycan array binding signal (z-score),[10],-0.264
same,glycan array binding signal (z-score),[11],0.185
same,glycan array binding signal (z-score),Fuc(a1-4)GlcNAc,-0.191
same,glycan array binding signal (z-score),Gal(a1-3)Gal(b1-4)GlcNAc,-0.331
same,glycan array binding signal (z-score),Gal(b1-2)Gal,-0.181
same,glycan array binding signal (z-score),Gal(b1-3)Gal,0.074
same,glycan array binding signal (z-score),[12],0.593
same,glycan array binding signal (z-score),[13],-0.036
same,glycan array binding signal (z-score),[14],-0.37
same,glycan array binding signal (z-score),[15],-0.308
same,glycan array binding signal (z-score),[16],-0.142
same,glycan array binding signal (z-score),[17],0.897
same,glycan array binding signal (z-score),[18],0.866
same,glycan array binding signal (z-score),[19],1.25
same,glycan array binding signal (z-score),[20],0.939
same,glycan array binding signal (z-score),[21],-0.081
same,glycan array binding signal (z-score),Gal3S6S(b1-4)GlcNAc6S,-0.041
same,glycan array binding signal (z-score),GalNAc(a1-3)Gal,-0.429

# From the supplement of paper PMC8728848
